According to PubChem BioAssay (NCI):
Compounds without any hit were thinned out: in the full panel of roughly 83,000, 20% have a hit.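 How to read the values: 0–100, growth inhibition (40 = 60% inhibited); 0, no net growth; -100 to 0, cell death (-40 = 40% of starting cells died; -100 = all dead).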 Active and inactive are the calls of the source. How the source made its calls: active means growth percent below 10; inactive means the rest.

How the values were obtained:
Test in all cases: NCI-60 one-dose screen, 48 h (100 = growth as untreated, 0 = no growth, -100 = all killed)
Details in all cases: 10 µM unless noted
SR leukemia = system: SR leukemia
RPMI-8226 leukemia = system: RPMI-8226 leukemia
OVCAR-8 ovarian = system: OVCAR-8 ovarian
OVCAR-5 ovarian = system: OVCAR-5 ovarian
OVCAR-4 ovarian = system: OVCAR-4 ovarian
SK-OV-3 ovarian = system: SK-OV-3 ovarian
IGROV1 ovarian = system: IGROV1 ovarian
OVCAR-3 ovarian = system: OVCAR-3 ovarian
HS 578T breast = system: HS 578T breast
NCI/ADR-RES ovarian = system: NCI/ADR-RES ovarian
T-47D breast = system: T-47D breast
BT-549 breast = system: BT-549 breast
MDA-MB-435 melanoma = system: MDA-MB-435 melanoma
SW-620 colon = system: SW-620 colon
MCF7 breast = system: MCF7 breast
HCT-116 colon = system: HCT-116 colon
HCC-2998 colon = system: HCC-2998 colon
KM12 colon = system: KM12 colon

Measured: growth

CSc1ccc(/C=C2\C=C(CC(=O)NCc3ccc(C(=O)c4ccccc4)cc3)c3cc(F)ccc32)cc1
active: OVCAR-8 ovarian 1.81% | SK-OV-3 ovarian -34.4% | OVCAR-3 ovarian -60.1% | HS 578T breast 2.68% | NCI/ADR-RES ovarian -34.6% | MDA-MB-435 melanoma -47.8% | SW-620 colon 9.98% | MCF7 breast -2.9% | HCT-116 colon -28% | HCC-2998 colon -0.5% | KM12 colon -61.4%
inactive: SR leukemia 10.3% | RPMI-8226 leukemia 15.2% | OVCAR-5 ovarian 25.2% | OVCAR-4 ovarian 10.9% | IGROV1 ovarian 10.3% | T-47D breast 31.6% | BT-549 breast 25.7%

O=C1/C(=C/c2cc(F)cc(F)c2)Cc2cc(F)cc(F)c21
inactive: SR leukemia 62.8% | RPMI-8226 leukemia 94.1% | OVCAR-8 ovarian 111% | OVCAR-5 ovarian 96.6% | OVCAR-4 ovarian 110% | SK-OV-3 ovarian 111% | IGROV1 ovarian 93.2% | OVCAR-3 ovarian 94.9% | HS 578T breast 90.5% | NCI/ADR-RES ovarian 98.2% | T-47D breast 107% | BT-549 breast 96.5% | MDA-MB-435 melanoma 94.8% | SW-620 colon 99.2% | MCF7 breast 56.7% | HCT-116 colon 79.8% | HCC-2998 colon 105% | KM12 colon 92.6%

Cc1nn(-c2cccc(Cl)c2)c(C)c1N=Nc1ccc(Br)cc1
inactive: SR leukemia 92.7% | RPMI-8226 leukemia 95.4% | OVCAR-8 ovarian 97.4% | OVCAR-5 ovarian 94.1% | OVCAR-4 ovarian 94.5% | SK-OV-3 ovarian 92.3% | IGROV1 ovarian 100% | OVCAR-3 ovarian 112% | HS 578T breast 96.6% | NCI/ADR-RES ovarian 105% | T-47D breast 80.5% | BT-549 breast 97.6% | MDA-MB-435 melanoma 99.8% | SW-620 colon 103% | MCF7 breast 89.4% | HCT-116 colon 89.5% | HCC-2998 colon 100% | KM12 colon 100%

Cc1csc(N/N=C/c2ccncc2)n1
inactive: SR leukemia 96.6% | RPMI-8226 leukemia 131% | OVCAR-8 ovarian 97.7% | OVCAR-5 ovarian 112% | OVCAR-4 ovarian 116% | SK-OV-3 ovarian 101% | IGROV1 ovarian 105% | OVCAR-3 ovarian 112% | HS 578T breast 104% | NCI/ADR-RES ovarian 107% | T-47D breast 94% | BT-549 breast 105% | MDA-MB-435 melanoma 104% | SW-620 colon 103% | MCF7 breast 87.1% | HCT-116 colon 97.6% | HCC-2998 colon 99.9% | KM12 colon 106%

CC(C)CC(=O)C(CCc1ccccn1)C(C)C (configuration not stated)
inactive: SR leukemia 108% | RPMI-8226 leukemia 95.8% | OVCAR-8 ovarian 105% | OVCAR-5 ovarian 105% | OVCAR-4 ovarian 111% | SK-OV-3 ovarian 120% | IGROV1 ovarian 114% | OVCAR-3 ovarian 118% | HS 578T breast 97.8% | NCI/ADR-RES ovarian 102% | T-47D breast 96.3% | BT-549 breast 108% | MDA-MB-435 melanoma 104% | SW-620 colon 104% | MCF7 breast 104% | HCT-116 colon 105% | HCC-2998 colon 106% | KM12 colon 113%

Clc1ccccc1CNc1c2ccccc2nc2ccccc12
inactive: OVCAR-8 ovarian 23.8% | OVCAR-5 ovarian 32.6% | OVCAR-4 ovarian 13.1% | SK-OV-3 ovarian 54.9% | IGROV1 ovarian 17.8% | OVCAR-3 ovarian 53.6% | HS 578T breast 50% | NCI/ADR-RES ovarian 23.8% | T-47D breast 30.4% | BT-549 breast 38.1% | MDA-MB-435 melanoma 27.2% | KM12 colon 22%
active: SR leukemia 0.495% | RPMI-8226 leukemia -26.9% | SW-620 colon 9.61% | MCF7 breast -0.21% | HCT-116 colon 8.1% | HCC-2998 colon -17.2%

COc1ccc(/C=N/NC(N)=S)c(OC)n1
inactive: SR leukemia 88.3% | RPMI-8226 leukemia 94.8% | OVCAR-8 ovarian 97.7% | OVCAR-5 ovarian 109% | OVCAR-4 ovarian 93.9% | SK-OV-3 ovarian 114% | IGROV1 ovarian 100% | OVCAR-3 ovarian 111% | HS 578T breast 103% | NCI/ADR-RES ovarian 109% | T-47D breast 80% | BT-549 breast 102% | MDA-MB-435 melanoma 101% | SW-620 colon 108% | MCF7 breast 93.6% | HCT-116 colon 99.2% | HCC-2998 colon 115% | KM12 colon 102%

CCN(CC)Cc1cc(Nc2ccnc3ccc(OC)cc23)ccc1O
inactive: RPMI-8226 leukemia 48.5% | OVCAR-8 ovarian 28.4% | OVCAR-5 ovarian 55% | OVCAR-4 ovarian 55.3% | SK-OV-3 ovarian 73.6% | IGROV1 ovarian 23.8% | OVCAR-3 ovarian 50.8% | HS 578T breast 77.2% | NCI/ADR-RES ovarian 35.8% | BT-549 breast 55.2% | MDA-MB-435 melanoma 47.6% | SW-620 colon 27.5% | MCF7 breast 22.9% | HCT-116 colon 16.2% | HCC-2998 colon 32.8% | KM12 colon 42.2%
active: SR leukemia 7.65% | T-47D breast -43.9%

CN1C(=O)NC(Cc2c[nH]c3c(Cl)cccc23)C1=O (configuration not stated)
inactive: SR leukemia 101% | RPMI-8226 leukemia 119% | OVCAR-8 ovarian 112% | OVCAR-5 ovarian 102% | OVCAR-4 ovarian 101% | SK-OV-3 ovarian 113% | IGROV1 ovarian 108% | OVCAR-3 ovarian 90.8% | HS 578T breast 103% | NCI/ADR-RES ovarian 100% | T-47D breast 111% | BT-549 breast 118% | MDA-MB-435 melanoma 114% | SW-620 colon 112% | MCF7 breast 96.2% | HCT-116 colon 108% | HCC-2998 colon 97.5% | KM12 colon 96.6%
